Compound activity: PubChem, several laboratories
aSyn 5UTR inh: 5' untranslated region of α-synuclein, MLPCN primary screen. inhibition, % (tested at 7.5 µM). actives 0.82% (n = 300,000). alpha-synuclein 5'UTR reporter, inhibitor activity; in the data active = inhibition above about 60%; inconclusive = no clear call, values can overlap the other calls;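 note: H4 neuroglioblastoma cells stably carrying SNCA 5'UTR luciferase fusion; 0% = DMSO wells and 100% = positive control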
Beta cell apopt: blocks beta cell apoptosis; INS-1E cytokine-induced death, ATP luminescence, 48 h; percent of positive-control rescue, neutral wells zero; protection from apoptosis, % (no concentration beside the values); actives 0.8% (n = 300,000); AID 435005;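 active = Every replicate reaches about 75%, or at least half do and their mean reaches it too, limit read from the data; inconclusive = At least half of replicates reach the limit but their mean does not; inactive = Under half of replicates reach the limit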;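 note: 0% = cytokine-treated negative control wells and 100% = positive control rescue; higher means more ATP so stronger rescue from cytokine killing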
Mdm2 MdmX PPI: disrupts the human Mdm2-MdmX interaction; SaOS-2 split-luciferase Mdm2/MdmX complementation, luminescence; inhibition, % at 8 µM; O15151+Q00987; actives 3% (n = 330,000);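 active = inhibition of at least 50% at 8 µM in the primary screen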
Target sequence (O15151 whole entry, looked up): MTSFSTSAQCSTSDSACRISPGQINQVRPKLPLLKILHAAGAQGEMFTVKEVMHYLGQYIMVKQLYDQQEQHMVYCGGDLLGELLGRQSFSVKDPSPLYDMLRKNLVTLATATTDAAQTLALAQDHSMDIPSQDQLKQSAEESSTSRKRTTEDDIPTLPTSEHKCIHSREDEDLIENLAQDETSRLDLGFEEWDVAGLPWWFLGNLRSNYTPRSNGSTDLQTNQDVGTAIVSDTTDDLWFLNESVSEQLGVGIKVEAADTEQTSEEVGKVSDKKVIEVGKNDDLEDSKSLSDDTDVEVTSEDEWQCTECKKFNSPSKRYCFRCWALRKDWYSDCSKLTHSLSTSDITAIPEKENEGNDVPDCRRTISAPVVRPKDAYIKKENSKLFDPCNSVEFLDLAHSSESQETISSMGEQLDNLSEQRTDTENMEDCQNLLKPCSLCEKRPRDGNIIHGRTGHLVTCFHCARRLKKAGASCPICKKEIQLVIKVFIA
Target sequence (Q00987 whole entry, looked up): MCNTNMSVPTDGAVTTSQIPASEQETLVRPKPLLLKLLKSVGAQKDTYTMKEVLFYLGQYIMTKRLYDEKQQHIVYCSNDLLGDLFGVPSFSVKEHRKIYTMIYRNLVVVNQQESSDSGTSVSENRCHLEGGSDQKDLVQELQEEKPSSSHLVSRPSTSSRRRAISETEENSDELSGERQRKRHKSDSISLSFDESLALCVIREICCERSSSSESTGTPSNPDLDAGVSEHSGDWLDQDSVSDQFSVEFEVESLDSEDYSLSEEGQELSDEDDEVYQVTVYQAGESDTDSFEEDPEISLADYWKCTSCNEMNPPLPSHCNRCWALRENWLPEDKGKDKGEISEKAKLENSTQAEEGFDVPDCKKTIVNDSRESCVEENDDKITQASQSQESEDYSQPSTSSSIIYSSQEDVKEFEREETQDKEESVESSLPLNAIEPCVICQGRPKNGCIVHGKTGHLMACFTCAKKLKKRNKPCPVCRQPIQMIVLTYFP
CSC inhib: cancer stem cell inhibition. cancer stem cell-like cells viability, luminescence. inhibition, % at 7.5 µM. actives 1.1% (n = 300,000); in the data active = inhibition above about 75%; inconclusive = no clear call, values can overlap the other calls; tested in HMLE shEcad cells
Bfl-1 A1 inh: inhibitors of the anti-apoptotic protein A1, read as caspase activation; actives 0.066% (n = 330,000); AID 2462; MEF A1-2A-BIM cells, Caspase-Glo 3/7 luminescence, 3 h; percent of clofoctol response, vehicle zero; caspase activation, % (no concentration beside the values);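 active = over half of replicate activation scores above 10%, or exactly half above 10 with the replicate mean above 10; inconclusive = replicate mean below 10 yet half the replicates above 10; inactive = over half of replicates below 10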
* hit, by the source's call; ? = inconclusive; . = no result shown. This is a sample that favours compounds with a hit; in the whole collection about 4.1% have one here.

SMILES	aSyn 5UTR inh	Beta cell apopt	Mdm2 MdmX PPI	CSC inhib	Bfl-1 A1 inh
CC(=O)Nc1ccc(OCC(=O)N2CCC(Cc3ccccc3)CC2)cc1	2	9	-2	56	0
CCN(CC)CCOC(=O)c1ccc(N/C=C(/C#N)c2nc(-c3ccc4c(c3)OCO4)cs2)cc1	15	113*	22	-5	0
O=C(COC(=O)CN1C(=O)c2ccccc2C1=O)NC1CCCC1	8	-1	-14	-13	0
CC(C)(C)c1cnnn1-c1ccc(/C=N/Nc2ccc([N+](=O)[O-])cc2)cc1	-95	97*	46	54	0
COc1ccccc1CNC(=O)CCS(=O)(=O)c1ccc2c(c1)CCN2C(C)=O	25	-5	-7	-8	0
CCOC(=O)C(=O)NNc1ccc(F)cc1	-14	4	-15	101*	1
Cc1ccc(-n2ncc(C(=O)Nc3cc(Cl)cc(Cl)c3)c2C2CCNCC2)cc1C	93*	.	.	.	.
Cc1[nH]c2ccccc2c1/C=N/Nc1ccccc1[N+](=O)[O-]	-33	17	24	77*	0
Cc1ccc(OC/C(O)=C(\C#N)c2nc3ccccc3s2)cc1	-30	11	11	78*	-3
O=C(Nc1ccc(C(=O)N2CCOCC2)cc1)c1cc(-c2cccnc2)nc2ccc(Br)cc12	-3	5	25	13	0
Cc1ccc(C(=O)Nc2nc(C)c(C(=O)Nc3ccc4c(c3)CCC4)s2)cc1	-23	14	15	81*	-2
Cc1ccc(CN2C(=O)/C(=C\c3ccc(C(=O)NCc4cccnc4)cc3)Oc3ccccc32)cc1	101*	99*	9	108*	0
O=C(Nc1ccc([N+](=O)[O-])cc1)Nc1nc(-c2ccc(Cl)s2)cs1	92*	129*	.	97*	0
Cc1ccc2nc(-c3ccc(NS(=O)(=O)c4ccc(F)c(F)c4)cc3)sc2c1	-124	0	.	103*	-5
COc1cc2c(cc1NC(=O)c1cccc([N+](=O)[O-])c1C)oc1ccccc12	-3	13	18	102*	0
O=C(Nc1ccccc1)C1=C[C@@H](c2csc3ccccc23)C[C@@H](OCc2ccc(CO)cc2)O1	28	14	32	86*	1
CCCN(CC(=O)Nc1ccccc1OC)C(=O)c1ccc(=O)[nH]c1	7	-11	17	-8	0
COc1cc(CNCCc2c[nH]c3ccccc23)cc(Cl)c1OCC(N)=O	4	-7	9	2	0
Cn1c(O)c(N=NC(=S)Nc2ccccc2F)c2cc(S(=O)(=O)N3CCOCC3)ccc21	95*	.	.	.	.
Oc1ccc(Br)cc1/C=N/NC(=S)NCCc1ccccc1	20	13	39	105*	0
Cc1ccc(-c2nc(NCc3ccco3)c3ccccc3n2)cc1	-46	7	-4	96*	-1
Cc1cc(Sc2nc(N)ncc2[N+](=O)[O-])ncn1	-12	-13	14	15	-1
CCN1C(=O)[C@H]2[C@@H](c3ccc(-c4ccc(Cl)c(Cl)c4)cc3)N[C@@](C)(C(=O)OC)[C@H]2C1=O	27	25	22	46	-1
Cc1cc([N+](=O)[O-])ccc1NC(=O)C(C)NC1CCCCC1 (stereo not drawn)	6	-8	15	0	1
CC(=NCc1ccco1)c1c(C)[nH]n(-c2nc3ccccc3s2)c1=O	31	10	23	11	-4
SMILES	aSyn 5UTR inh	Beta cell apopt	Mdm2 MdmX PPI	CSC inhib	Bfl-1 A1 inh
C(#Cc1ccccc1)C[N+]1(CC#Cc2cccc3ccccc23)CCCC1	3	77*	48	15	-1
COC(=O)c1c(NC(=O)C2c3ccccc3Oc3ccccc32)sc(C)c1C	18	17	10	25	0
C=C(C)COc1ccc(-c2nc(N)ncc2-c2ccc(Cl)cc2)c(O)c1	0	2	34	104*	0
CCN(CC)CCCNC(=S)N1CCN(c2nc(-c3ccccc3)cs2)CC1	-9	.	15	79*	-1
COc1cccc(Nc2nc(-c3ccccc3)nc3ccccc23)c1	-3	8	17	92*	-1
COc1cc(C(=O)OCC(=O)N2CCOCC2)c([N+](=O)[O-])cc1OC	4	-4	-1	-2	0
Cc1cc(-c2ccccc2)nc(N/N=C/c2ccc(O)cc2O)n1	29	39	47	96*	-1
CCOC(=O)CNC(=O)C1(/C=C/c2ccccc2)CC(=O)N1c1ccc(C)cc1 (stereo not drawn)	10	0	5	-6	0
O=S(=O)(Nc1ccc(O)c(Sc2nc3ccccc3s2)c1)c1cccc2ccccc12	22	-8	17	81*	0
